Screens from PubChem BioAssay.
Compounds with a hit are over-represented: about 4.8% of the library has one in this group of screens.
DAX1 inh-1: inhibitors of human orphan nuclear receptor DAX1 (NR0B1) | P51843 | HEK293 Gal4-DAX1 luciferase reporter, luminescence | inhibition, % at 6.75 µM | 340,000 tested, 0.99% active | AID 504766;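 active = inhibition above the mean over all tested compounds plus 3 SD, cut at about 4.2% in these data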;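 also: inhibition shows as a rise in luminescence from relieved DAX1 repression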
Target sequence (P51843 207-470 limits assumed): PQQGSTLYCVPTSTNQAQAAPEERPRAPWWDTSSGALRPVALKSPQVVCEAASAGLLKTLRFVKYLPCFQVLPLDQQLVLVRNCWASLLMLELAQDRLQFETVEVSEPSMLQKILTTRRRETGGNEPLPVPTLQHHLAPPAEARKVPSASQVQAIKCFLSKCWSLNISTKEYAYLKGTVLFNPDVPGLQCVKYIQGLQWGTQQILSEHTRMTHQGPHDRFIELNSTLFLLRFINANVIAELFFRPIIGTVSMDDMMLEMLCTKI
DAX1 inh-2: inhibitors of DAX1 repression of SF-1 activated StAR promoter; inhibition, % at 6.8 µM; 370,000 tested, 1.1% active; HEK293T StAR-luciferase reporter, SF-1/DAX-1 repression relief;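 active = inhibition above the mean over all tested compounds plus 3 SD, cut at about 3.6% in these data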;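 also: higher inhibition means more luminescence from relief of DAX-1 repression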
hgDAF12 agonist: activates the H. glycines DAF-12 receptor ligand-binding domain | HEK293 GAL4-hgDAF12 UAS-luciferase reporter, agonist luminescence; normalized to butyrate control | activation, % at 6.8 µM | 370,000 tested, 1.8% active | AID 687014;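 active = activation above a cutoff set at the mean of all screened compounds plus 3 SD, cut at about 10% in these data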
hcDAF12 agonist: activators of H. contortus DAF-12 nuclear receptor. HEK293 hcDAF-12 lit1-tk-luc reporter, luminescence; 0% DMSO, 100% Δ7-dafachronic acid. 370,000 tested, 1.4% active. activation, % at 6.8 µM;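 active = activation above the mean of all tested compounds plus 3 SD, cut at about 5.5% in these data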
SMARCA2 activ: increases SMARCA2 function in MMTV reporter cells. MG213 cells, MMTV-luciferase reporter, dexamethasone, overnight. activation, % at 9.1 µM. 370,000 tested, 1% active; in the data active = activation above about 7.8%
ssDAF-12 act: activates DAF-12 receptor from parasite S. stercoralis; activation, % at 6.8 µM; HEK293 ssDAF-12/GRIP1 lit1-tk-luc reporter, luminescence; % of 3 µM dafachronic acid response; 370,000 tested, 1% active;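 active = activation above the mean over all tested compounds plus 3 SD, cut at about 0.9% in these data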
hgDAF12 ag: hgDAF-12 agonism, confirmation assay | shares compounds with hgDAF12 agonist | HEK293 GAL4-hgDAF12 luciferase reporter, agonist mode; percent of butyrate response | activation, % at 6.8 µM | 3,300 tested, 80% active;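 active = mean activation over triplicate wells above the hit cutoff derived from the earlier primary screen, cut at about 11% in these data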
LXR ag 2: activates human LXR-beta, counter-screen for DAF-12 agonists; AID 743051; 3,300 tested, under 10 active; HEK293 Gal4-LXR luciferase reporter, 24 h; activation, % at 6.8 µM; shares compounds with hgDAF12 agonist;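 active = mean activation of the triplicate above a set limit carried over from the primary screen, none filed active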
A number is an active result; – = inactive; · = no result shown.

SMILES	DAX1 inh-1	DAX1 inh-2	hgDAF12 agonist	hcDAF12 agonist	SMARCA2 activ	ssDAF-12 act	hgDAF12 ag	LXR ag 2
CCC(C)c1ccc(OCc2ccc(C(=O)OC)o2)cc1 (stereo not given)	–	–	15	–	–	1.0	18	–
CCOC(=O)N1CCC(NC(=O)c2cc3ccccn3n2)CC1	–	–	15.8	–	–	–	–	–
COC(=O)c1[nH]c2ccccc2c1NS(=O)(=O)c1ccc(F)c(C)c1	–	–	–	–	–	–	·	·
O=C(NC(=S)Nc1ccc(F)cc1)c1ccc2c(c1)OCCO2	–	3.7	17	–	–	–	11	–
Cc1ccc(Nc2cc(-n3cccn3)ncn2)c(C)c1	–	–	15	–	–	–	12	–
COc1ccc(-n2nc3ccc(N)cc3n2)cc1	–	–	–	–	–	–	·	·
COCCCC1CCN(C(=O)c2cc(COc3cc(C)ccc3C)on2)CC1	–	–	–	–	–	–	·	·
COc1ccc(N2C(=O)CCC2=O)c(OC)c1	–	–	13.4	–	–	–	–	–
C[C@H](CO)N1C[C@H](C)[C@H](CN(C)S(=O)(=O)c2cccc(F)c2)Oc2ncc(-c3cccc(C(=O)N(C)C)c3)cc2C1=O	–	–	–	–	–	–	·	·
C/C(=N/N=C1/NC(=O)CC(C(=O)Nc2ccccc2)S1)c1cccs1 (stereo not given)	–	–	13	–	–	–	–	–
COc1ccc(CCN(C)C2CCCN(C(=O)c3sccc3C)C2)cc1OC (stereo not given)	–	–	–	–	–	–	·	·
NC(=O)c1cn(-c2ccccc2)nc1-c1cc2ccccc2oc1=O	–	–	–	–	–	–	·	·
O=C(Nc1nccs1)c1ccc(-c2ccc(F)cc2)o1	–	–	16.7	–	–	–	14.3	–
C/C(=C\C(=O)c1sccc1Cl)N(C)C	–	–	15	–	–	–	–	–
O=C(NCCNC(=O)c1ccc(Cl)cc1Cl)c1ccc(Cl)cc1Cl	·	–	–	–	–	–	·	·
Cc1ccc(OC(C)C(=O)N=Nc2c(O)[nH]c3ccc([N+](=O)[O-])cc23)cc1 (stereo not given)	–	–	–	–	–	–	·	·
O=C(Nc1ccncc1)C1COc2ccccc2O1 (stereo not given)	–	–	–	–	–	–	·	·
Cc1ccc(NC(=O)c2ccc3nsnc3c2)c(Cl)c1	–	–	14.0	5.8	–	1.1	15.3	–
OC(c1ccccc1)c1nc(/C=C/c2ccccc2)cs1 (stereo not given)	·	–	15.7	–	–	–	11.3	–
O=C(Nc1nccs1)c1ccc(-c2ccc([N+](=O)[O-])cc2)o1	–	–	18.1	–	–	–	11.6	–
CCOC1=C2[C@H](c3ccc(CC)cc3)N(S(=O)(=O)c3ccc(C)cc3)C[C@H]2n2c(=O)n(-c3ccccc3)c(=O)n2C1	·	–	–	–	–	–	·	·
O=C(C1CC(c2ccccc2O)=NO1)N1CCCC1 (stereo not given)	–	–	14	–	–	–	–	–
Cc1ccc(Nc2ncccc2C(N)=O)cc1	–	–	14	–	–	–	13	–
CCN(CC)CCn1c(=N)n(CC(=O)c2ccc(Br)s2)c2ccccc21	·	–	–	–	–	–	·	·
O=C(N=C1SCC(=O)N1c1ccccc1Cl)c1ccccc1	–	–	17	–	–	–	–	–
SMILES	DAX1 inh-1	DAX1 inh-2	hgDAF12 agonist	hcDAF12 agonist	SMARCA2 activ	ssDAF-12 act	hgDAF12 ag	LXR ag 2
Nc1ccc(CCc2nc3ccccc3o2)cc1	–	–	13	–	–	–	13	–
COC(=O)Cc1csc(Nc2ccc(F)c(Cl)c2)n1	–	–	–	–	–	–	·	·
CCOC(=O)CSCC(=O)N1CCC(Cc2ccccc2)CC1	–	–	–	–	–	–	·	·
O=C(NCc1ccccc1Cl)C1CCN(C(=O)c2ccc(F)cc2)CC1	–	–	–	–	–	–	·	·
COc1cc(C)ccc1OCc1cc(C(=O)N(Cc2nccn2C)C(C)C)no1	–	3.7	18	–	–	–	13	–
O=C(Nc1ccc(Br)cc1)c1ccc2ncsc2c1	–	–	19	–	–	1.0	15	–
CCCc1cc(=O)c2ccc(OCC(C)=O)cc2o1	–	–	–	–	–	–	·	·
Cc1ccc2c(c1)C1CS(=O)(=O)N(CCc3ccccc3)C(=O)N1C2 (stereo not given)	·	–	–	–	–	–	·	·
